Source: PubChem BioAssay (NCATS)
Inconclusive results are not listed. The source made the active and inactive calls. Calls follow the shape of the dose curve; as a rule, active = well fitted curve in the direction sought with a large enough effect; inconclusive = small, poorly fitted or top-dose-only effect, or another doubt; inactive = no such curve, though single readings can be large; an effect the other way counts as inactive or inconclusive.

What was measured:
[1] = MultiTox-Fluor Cytotoxicity Assay - LYMP1-001 - Live Cells (AID 947)
[2] = MultiTox-Fluor Cytotoxicity Assay - LYMP1-002 - Live Cells (AID 955);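 also: cells exposed to compound for 16 hours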
Procedure, shortened: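 In this qHTS viability format, lymphoblastoid cells (LYMP1-002, human) received compound for 16 hr at 37 C. Fluorogenic GF-AFC cleavage by viable cells was detected at 405/510 nm after 1 h at room temperature.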

[3] = MultiTox-Fluor Cytotoxicity Assay - LYMP1-003 - Dead Cells (AID 961); also: nearly all actives have a fitted effect of over 70% in size
Procedure, shortened: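 Human lymphoblastoid LYMP1-003 cells (2500/well) were treated with compounds for 16 hr at 37 C in complete medium. Dead-cell protease release was read by bis-AAF-R110 fluorescence (Ex/Em 485/520). AC50 came from Hill fits, normalized to DMSO and 15 uM tetraoctylammonium bromide.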

[4] = MultiTox-Fluor Cytotoxicity Assay - LYMP1-003 - Live Cells (AID 962);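 also: cells exposed to compound for 16 hours at 37 °C; cytotoxic hits lower the live-cell protease signal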
Procedure, shortened: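 Human lymphoblastoid line LYMP1-003 in complete culture medium, treated 16 hr with titrated compounds. Viable cells quantified via cell-permeant GF-AFC substrate fluorescence; AC50 derived by Hill fitting.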

[5] = Cell Viability - LYMP2-003 (AID 965);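 also: cells exposed to compounds for 24 h before reading; nearly all actives have a fitted effect of over 50% in size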
Procedure, shortened: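 Human lymphoblastoid cells (2500/well) were pre-incubated 5 hr at 37 C, then exposed to compounds over a concentration range for 24 hr at 37 C. Intracellular ATP was read by CellTiter-Glo luminescence; AC50 came from Hill-equation fits.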

[6] = Cell Viability - LYMP2-004 (AID 966); also: nearly all actives have a fitted effect of over 65% in size
Procedure, shortened: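 Viable-cell number estimated from ATP luminescence (CellTiter-Glo) in 2500 human lymphoblastoid cells/well after 24 hr at 37 C with compound. AC50 fitted to the standard Hill equation.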

[7] = Cell Viability - LYMP2-009 (AID 968); also: series mostly up to about 92 µM; nearly all actives have a fitted effect of over 55% in size
[8] = Cell Viability - LYMP2-011 (AID 969); also: nearly all actives have a fitted effect of over 60% in size
Procedure, shortened: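 Cells seeded at 2500 per well rest 5 hr before compound addition, then incubate 24 hr at 37 C. CellTiter-Glo reagent is added for 30 min at room temperature before luminescence detection.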

[9] = Cell Viability - LYMP2-013 (AID 970); also: series mostly up to about 92 µM; nearly all actives have a fitted effect of over 55% in size
Procedure, shortened: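 In complete culture medium, human lymphoblastoid cells were dosed for 24 hr at 37 C, with tetraoctylammonium bromide (6.4pM to 92 uM) as positive control. Viability reflects luciferase-based ATP signal; AC50 derived from concentration-response curves.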

[10] = Cell Viability - LYMP2-017 (AID 972); also: series mostly up to about 92 µM; nearly all actives have a fitted effect of over 55% in size
Procedure, shortened: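 In this qHTS format, lymphoblastoid cells in complete medium receive test compound for a day at 37 C before ATP content is quantified by luciferase luminescence. Reported AC50 figures come from standard Hill-equation curve fitting.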

[11] = Cell Viability - LYMP2-019 (AID 973); also: nearly all actives have a fitted effect of over 55% in size
Procedure, shortened: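 AC50 values come from Hill-equation modelling of qHTS concentration-response curves, where viability is measured as luciferase-based ATP luminescence in the lymphoblastoid line after 24 hr compound exposure in complete culture medium.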

[12] = Cell Viability - LYMP2-021 (AID 974)
Procedure, shortened: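 In qHTS format, compounds are tested against 2500 lymphoblastoid cells per well for 24 h; viable cell number is inferred from ATP-driven luciferase light, and Hill-equation fitting yields AC50 values.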

[13] = Cell Viability - LYMP2-006 (AID 978); also: series mostly up to about 92 µM; nearly all actives have a fitted effect of over 60% in size
Procedure, shortened: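 Human lymphoblastoid cells, 2500 per well, were preincubated 5 hr at 37 C, then exposed to compounds for 24 hr at 37 C in complete medium. Viability was read as intracellular ATP by CellTiter-Glo luminescence; AC50 from Hill-equation fits of qHTS concentration-response data.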

[14] = Cell Viability - LYMP2-007 (AID 979);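 also: cells exposed to compound for 24 h before reading; nearly all actives have a fitted effect of over 60% in size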
Procedure, shortened: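 Measured via luciferase-based ATP quantitation: lymphoblastoid cells, 24 hr compound exposure at 37 C, AC50 from Hill fits.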

[15] = Cell Viability - LYMP2-008 (AID 980); also: nearly all actives have a fitted effect of over 60% in size
Procedure, shortened: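 Measured: ATP-dependent luminescence, proportional to viable cell number, in human lymphoblastoid cells treated 24 hr with compound in complete culture medium. Values are AC50s from Hill-equation modelling of qHTS titrations.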

[16] = Cell Viability - LYMP2-010 (AID 981); also: nearly all actives have a fitted effect of over 55% in size
Procedure, shortened: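 This 24 hr viability screen uses LYMP2-010 lymphoblastoid cells, quantifies ATP via luciferase luminescence, and derives AC50 from Hill fits of qHTS concentration-response data.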

[17] = Cell Viability - LYMP2-012 (AID 982)
[18] = Cell Viability - LYMP2-016 (AID 984); also: nearly all actives have a fitted effect of over 55% in size
Procedure, shortened: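 Human lymphoblastoid cells (LYMP2-016), 2500/well in complete medium, preincubated 5 hr at 37 C, then compound-treated 24 hr at 37 C. Intracellular ATP read by CellTiter-Glo luminescence after 30 min at room temperature; AC50 from Hill-equation concentration-response fits.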

[19] = Cell Viability - LYMP2-018 (AID 985); also: nearly all actives have a fitted effect of over 50% in size
Procedure, shortened: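 In this qHTS viability assay, cells are treated for 24 hr and cellular ATP is quantified by luciferase-based luminescence, with tetraoctylammonium bromide as positive control.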

[20] = Cell Viability - LYMP2-020 (AID 986)
Procedure, shortened: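 Cells at 2500 per well receive a 24 hr compound exposure at 37 C. Viability is measured as ATP-dependent luciferase luminescence, with AC50 modeled from qHTS concentration-response curves.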

Measured: Potency

Cc1ccccc1O
inactive: all assays above
